NTR1 agonist = NTR1 (human) agonism; NTR1-U2OS beta-arrestin-GFP spot imaging, agonist mode; P30989; 330,000 tested, 0.17% active; AID 493036; activation, % at 20 µM;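 active = activation at or above 40% of the spot to cytoplasm intensity ratio, with at least 20 cells analyzed; inconclusive = wells under 20 cells, flagged as cytotoxic or low count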;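 also: 0% = DMSO without peptide and 100% = 100 nM NTR1 peptide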
m5-HT2A agonist = agonists of mouse serotonin 5-HT2A receptor (HTR2A); activation, % at 7.6 µM; 360,000 tested, 0.66% active; CHO-K1 mHTR2A beta-arrestin complementation, luminescence; percent of 30 µM serotonin response; AID 624169;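 active = activation above a run cutoff, the mean activation of all tested compounds plus 3 SD, cut at about 14% in these data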;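 also: 0% = plate median of compound wells and 100% = 30 µM serotonin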
Exocytosis inh = blocks lytic granule exocytosis. TALL-104 LAMP-1 surface exposure, flow cytometry; cells stimulated with thapsigargin and PMA. inhibition, % at 10 µM. 360,000 tested, 0.66% active. AID 651702;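 active = inhibition above about 55%, limit read from the data; inconclusive = no clear call, values can overlap the other calls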
ABHD5 PLIN5 PPI = blocks binding of human ABHD5 to perilipin-5 | 360,000 tested, 0.78% active | Q00G26+Q8WTS1 | inhibition, % at 4 µM | Split G. princeps luciferase complementation, luminescence, 4 h;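 active = inhibition above the mean inhibition across every tested compound plus 3 SD, cut at about 22% in these data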;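 also: 0% = DMSO only wells and the 100% control is not disclosed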
B2AR ag = human beta-2 adrenergic receptor agonism by FAP | 340,000 tested, 0.43% active | Am2.2-beta2AR cells, FAP receptor internalization, flow cytometry | response, % (test concentration not listed) | P07550;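 active = response above a set limit, near 3 SD of response in nonfluorescent compounds, cut at about 42% in these data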
ABHD5-PLIN5 conf = confirmation of human ABHD5-PLIN5 interaction inhibitors | biochemical ABHD5-PLIN5 interaction, luminescence | AID 651612 | shares compounds with ABHD5 PLIN5 PPI | inhibition, % at 4 µM | 2,200 tested, 67% active; in the data active = inhibition above about 23%;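 also: 0% = DMSO vehicle wells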
HNF4 split-luc = active in HNF4 split-luciferase counter-screen for ABHD5-PLIN5 inhibitors. shares compounds with ABHD5 PLIN5 PPI. HNF4 dimerization, luminescence, biochemical. inhibition, % at 4 µM. 2,200 tested, 77% active. AID 651674;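 active = mean inhibition across replicate wells exceeding the computed hit threshold, cut at about 13% in these data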;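 also: light from luciferase halves that rejoin when HNF4 fusion proteins dimerize; 0% = DMSO only wells and the 100% control is not given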
Target sequence (P41235 whole entry, looked up, the tested form may be a part): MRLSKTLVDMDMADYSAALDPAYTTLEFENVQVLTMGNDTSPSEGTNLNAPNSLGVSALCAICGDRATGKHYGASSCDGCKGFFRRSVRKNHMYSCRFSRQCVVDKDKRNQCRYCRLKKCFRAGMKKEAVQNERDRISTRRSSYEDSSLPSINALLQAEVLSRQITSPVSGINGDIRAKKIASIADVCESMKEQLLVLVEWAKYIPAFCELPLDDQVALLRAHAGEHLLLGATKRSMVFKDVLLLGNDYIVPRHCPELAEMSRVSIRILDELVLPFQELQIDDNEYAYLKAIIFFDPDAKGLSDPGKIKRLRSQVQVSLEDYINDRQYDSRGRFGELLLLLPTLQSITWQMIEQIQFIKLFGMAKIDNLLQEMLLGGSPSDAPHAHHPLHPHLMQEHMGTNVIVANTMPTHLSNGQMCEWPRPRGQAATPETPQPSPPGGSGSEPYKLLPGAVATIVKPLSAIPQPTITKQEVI
* = called active by the depositor; ? = inconclusive; . = no result given. Only some compounds are listed: those with a hit (about 2.3% of all), similar ones and a draw of the others.

SMILES	NTR1 agonist	m5-HT2A agonist	Exocytosis inh	ABHD5 PLIN5 PPI	B2AR ag	ABHD5-PLIN5 conf	HNF4 split-luc
CCOC(=O)c1c(NC(=O)/C=C/C(=O)O)sc(C)c1-c1ccc(C)c(C)c1	1.4	0.3	24.7	24.6*	24.7	19.6	2.6
O=C(C[C@H]1C[C@H](C(=O)N2CCOCC2)[C@@]2(CCC3CCCC3)c3[nH]c4cc(-c5ccco5)ccc4c3CCN2C1=O)NCCc1ccccn1	4.3	4.0	-2.4	23.4*	8.1	11.1	16.7*
CN(C)C(=O)C#Cc1ccccc1	0.8	0.7	-3.3	3.1	-3.9	.	.
Cc1ccc(/C=C/C(=O)N2CCc3ccccc32)o1	0.8	3.0	37.9	24.3*	-0.7	16.4	50.2*
C=CCn1c(=S)[nH]c2scc(-c3ccc(C)o3)c2c1=O	2.0	-0.3	15.7	31.6*	11.4	21.8	66.1*
CCc1ccc(/C=C2\SC(=S)N(CCCC(=O)N3CCCC3)C2=O)cc1	.	5.2	6.2	1.7	.	.	.
Cc1cccc(C(=O)Nc2ccc(C(=O)/C=C/c3cccnc3)cc2)c1	.	-6.1	14.1	67.6*	79.6*	101.5*	102.0*
CN(CC(=O)N1CCCC1)S(=O)(=O)c1ccc(Cl)cc1	-2.0	1.0	16.5	27.1*	-3.5	5.0	3.2
Cn1cc(Cl)c(C(=O)NC(=S)Nc2sc3c(c2C#N)CCCCC3)n1	0.8	-0.1	13.6	-12.7	24.0	.	.
C=CCNC(=O)/C(C#N)=C/c1c(C)nn(-c2ccc(Cl)cc2)c1Cl	2.7	1.4	-2.7	33.8*	5.4	40.9*	45.4*
Cc1ccc(-c2csc(NC(=O)C[n+]3cc(-c4ccc(C)cc4)n4c3CCC4)n2)cc1	4.5	3.8	-0.4	24.9*	3.1	9.8	2.6
C#CCNC(=O)C1=C[C@H](C2CCCCC2)[C@@H](CCCO)[C@H](OCC)O1	0.5	-0.6	42.6	100.8*	3.1	3.5	1.2
CCCCCCCCCC[n+]1cccc2c3ccccc3ccc21	.	-5.2	70.3*	27.4*	-3.5	17.5	4.6
Nc1c(N2CCCC2)cc(Cl)c2nonc12	-1.4	-1.5	4.6	-34.9	-3.4	.	.
OC(CNCCc1ccc(C(F)(F)F)cc1)COc1cccc2ccccc12 (configuration not stated)	12.6	3.0	31.0	8.3	26.8	.	.
O=C(/C=C/c1ccc([N+](=O)[O-])cc1)c1ccccc(=O)c1O	.	-8.9	56.3*	65.8*	29.4	98.4*	90.7*
Brc1ccc2nc(-c3ccco3)c(CC3CCCCC3)n2c1	.	1.2	6.7	23.8*	.	28.3*	37.8*
Cc1ccc2c(c1)c(C1=c3ccccc3=NC1=O)c(O)n2C	5.8	2.2	6.2	33.0*	-2.5	88.0*	108.0*
CC(C)Oc1ccc(S(=O)(=O)N2CCOCC2)cc1NC(=O)CC1CC2CCC1C2 (configuration not stated)	.	4.0	8.3	-2.3	.	.	.
COc1cc(OC)cc(-c2c(Sc3ccccc3)c3cc(-c4ccc5c(c4)OCCO5)ccc3n2C)c1	.	9.3	2.9	-2.6	.	.	.
CCOCCCNC(=S)N1CCCN(c2nc3cc(C)ccc3cc2C#N)CC1	3.1	1.9	0.6	-1.8	-2.0	.	.
O=C(CCSc1ccccc1)NC(=O)COC(=O)c1ccc(OC(F)F)cc1	-1.4	3.8	-1.8	-1.6	-0.6	.	.
O=[N+]([O-])c1ccc(N2CCN(CCO)CC2)cc1Sc1nc2ccccc2[nH]1	0.8	-10.8	0.6	-1.0	-4.2	.	.
O=C(NCc1ccc2c(c1)OCO2)c1nc(S(=O)(=O)Cc2ccccc2F)ncc1Cl	0.9	-1.2	35.8	76.3*	15.8	84.2*	106.0*
CN(C(=O)c1cccc(NC(=O)Cc2cccc(NC(=O)C3CCN(C(=O)C4CCCCC4)CC3)c2)c1)C1CCC1	.	-3.7	0.7	-2.5	-1.8	.	.
SMILES	NTR1 agonist	m5-HT2A agonist	Exocytosis inh	ABHD5 PLIN5 PPI	B2AR ag	ABHD5-PLIN5 conf	HNF4 split-luc
c1ccc2c(c1)[nH]c1c(N3CCCC3)ncnc12	1.2	2.0	-4.4	-4.6	-14.0	.	.
CC(=O)Nc1ccc2c(c1)nc1n2CCN(C2CCCCC2)C1	.	1.4	0.4	4.6	-6.2	.	.
Cc1ccc2nc(-c3ccco3)c(CC3CCCCC3)n2c1	.	-4.4	14.5	35.0*	.	17.0	21.7*
CN1CCN(C2=C(Cl)C(=O)c3ccccc3C2=O)CC1	.	3.1	-2.6	-40.1	27.6	.	.
Cc1ccc(CS(=O)(=O)c2ncc(Cl)c(C(=O)Nc3ccc(OC(F)F)cc3)n2)cc1	-2.6	-2.9	35.2	57.2*	27.0	89.7*	89.5*
O=[S@]1Oc2ccccc2-c2ccccc21	-0.4	0.5	-3.8	24.5*	-7.5	83.4*	98.8*
O=C(NN=C1CCCC1)c1ccccc1[N+](=O)[O-]	-1.4	-1.3	-2.3	-2.2	0.0	.	.
CCOc1cc(C=C(C(=O)OC)C(=O)OC)ccc1OCc1ccc([N+](=O)[O-])cc1	32.3	-9.4	1.5	65.7*	5.7	96.2*	89.7*
COc1ccccc1N1CCN(C(=O)c2oc3ccc(F)cc3c2C)CC1	-2.6	-1.3	-7.4	2.2	0.7	.	.
O=C(NCc1ccc2c(c1)OCO2)c1nc(S(=O)(=O)Cc2ccccc2)ncc1Cl	15.4	-2.3	35.0	53.8*	9.5	87.5*	106.4*
O=C(/C=C/c1ccc([N+](=O)[O-])cc1)c1cccs1	1.8	-3.9	-0.4	15.3	6.0	.	.
CC(=O)c1c(C)nn(-c2ccccc2)c1C	0.8	2.2	-5.9	-3.8	2.9	.	.
CCC1CCCCN1S(=O)(=O)c1ccc(NC(=O)c2nc(S(C)(=O)=O)ncc2Cl)cc1 (configuration not stated)	-0.5	-11.2	30.0	90.6*	32.2	99.7*	107.4*
Cc1ccc(S(=O)(=O)N2C[C@H]3n4c(=O)ccc(=O)n4C[C@H](OC(=O)Nc4cccs4)[C@@]3(O)C2)cc1	.	4.1	6.5	35.3*	.	57.5*	33.8*
Cc1ccc2nc(N(CCN3CCOCC3)C(=O)CCS(=O)(=O)c3ccccc3)sc2c1	2.2	-5.7	13.1	7.0	6.2	.	.
Cc1ccc(Cn2ncc3c(N4CCN(Cc5ccc(Cl)cc5)CC4)ncnc32)cc1	11.9	3.3	-3.7	-9.5	5.0	.	.
O=C(/C=C/c1ccc(F)cc1)c1ccccc1Br	18.5	2.9	4.2	55.6*	12.6	96.3*	88.1*
COc1ccccc1CNC(=O)[C@@H]1CCCN1S(=O)(=O)c1ccccc1F	-1.0	3.0	-3.0	-1.8	-0.4	.	.

High-throughput results as filed in PubChem.
